BioA inh = inhibitors of Mycobacterium tuberculosis BioA enzyme; purified M. tuberculosis BioA enzyme, plate reader; inhibition, % at 9.99 µM; actives 0.096% (n = 360,000); AID 602481; in the data active = inhibition above about 40%
GDH-TPI counter-1 = GDH-TPI coupled enzyme inhibition counter-screen. inhibition, % at 4.8 µM. GDH-TPI coupled enzyme counterscreen, NADH absorbance. actives 1.2% (n = 360,000); in the data active = inhibition above about 30%;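 note: 0% = DMSO wells and 100% = wells lacking the enzyme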
BH1578 lux ind = quorum light induction in luxS cqsA deficient V. cholerae. activation, % at 18.7 µM. AID 588436. V. cholerae BH1578 lux reporter, luminescence, 6 h. actives 0.16% (n = 350,000); in the data active = activation mostly above about 9.7%, no sharp cut-off
FBA Mtb inh = Mtb fructose-bisphosphate aldolase inhibition. P9WQA3. purified M. tuberculosis FBA, fluorescence read-out. inhibition, % at 1 µM. actives 2.3% (n = 360,000). AID 588726;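 note: 0% = vehicle and 100% = reference inhibitor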
Target sequence (P9WQA3 whole entry, looked up): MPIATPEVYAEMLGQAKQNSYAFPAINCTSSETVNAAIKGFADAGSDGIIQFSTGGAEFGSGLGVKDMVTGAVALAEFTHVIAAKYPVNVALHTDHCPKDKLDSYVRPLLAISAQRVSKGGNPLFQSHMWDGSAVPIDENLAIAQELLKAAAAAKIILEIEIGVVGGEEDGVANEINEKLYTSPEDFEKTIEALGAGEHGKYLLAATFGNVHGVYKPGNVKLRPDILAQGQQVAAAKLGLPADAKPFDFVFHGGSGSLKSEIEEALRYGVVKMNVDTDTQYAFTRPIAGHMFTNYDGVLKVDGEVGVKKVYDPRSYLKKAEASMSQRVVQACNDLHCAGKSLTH
Mtb FBA inh conf = confirmation of M. tuberculosis fructose-bisphosphate aldolase inhibitors; actives 78% (n = 5,600); purified M. tuberculosis FBA, fluorescence read-out; shares compounds with FBA Mtb inh; inhibition, % at 1 µM;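 note: 0% = vehicle wells and 100% = reference inhibitor wells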
GDH-TPI counter-2 = inhibits GDH-TPI coupling enzymes, flagging Mtb FBA hits; shares compounds with FBA Mtb inh; actives 81% (n = 5,600); GDH-TPI coupled enzyme counterscreen, fluorescence; inhibition, % at 1 µM; in the data active = inhibition above about 10%
Active calls of the source: *; i = inactive; nt = not tested or not shown; + = active, no number. Sampled rows, rich in hits. Any-hit rate of the full collection: about 3%. Cut-off read from the data, not from the text of the source, unless noted: active = inhibition above about 27%; inactive = the rest.

SMILES	BioA inh	GDH-TPI counter-1	BH1578 lux ind	FBA Mtb inh	Mtb FBA inh conf	GDH-TPI counter-2
CCC(=O)Nc1nc2ccc(NC(C)=O)cc2s1	-1	1	1	-4	nt	nt
Cc1ccc(S(=O)(=O)c2cc3c(=O)n4ccccc4nc3n(C3CCCC3)c2=N)cc1	nt	11	-1	5	nt	nt
COc1ccc(CN(C)C[C@@H]2OCCCC[C@H](C)Oc3ccc(NC(=O)Nc4ccc(OC)cc4)cc3C(=O)N([C@@H](C)CO)C[C@@H]2C)cc1	-1	nt	nt	nt	nt	nt
CCOC(=O)C1CCN(c2nc(C)cc(C)c2C#N)CC1	nt	0	-1	28*	170*	124*
Fc1ccc(C2CC(c3cccs3)=NN2c2ccccc2)cc1 (stereo unspecified)	nt	2	-1	107*	33*	22*
CCCC(=O)Nc1ccc2c(c1)OC[C@H](C)N(C(=O)CN(C)C)C[C@@H](C)[C@H](OC)CN(C)C2=O	-1	nt	nt	nt	nt	nt
COc1cccc(NC(=O)N[C@H]2C=C[C@@H](CC(=O)N3CCN(C)CC3)O[C@H]2CO)c1	-3	nt	nt	nt	nt	nt
COc1ccc(NC(=O)N(C)C[C@H]2Oc3ccc(NC(=O)NC(C)C)cc3C(=O)N([C@@H](C)CO)C[C@H]2C)cc1	5	nt	nt	nt	nt	nt
COC(=O)c1ccncc1N	nt	0	-2	47*	7	-4
CCOc1ccc(C2SCC(=O)N2c2c(C)n(C)n(-c3ccccc3)c2=O)cc1 (stereo unspecified)	0	0	0	96*	3	-4
COc1ccc(-c2cn3nc(SCC(=O)NC4CCCCC4)ccc3n2)cc1	-3	10	0	28*	74*	41*
C[C@@H]1CCCCO[C@@H](CN(C)S(C)(=O)=O)[C@H](C)CN([C@H](C)CO)C(=O)c2cc(NC(=O)Nc3ccccc3)ccc2O1	2	nt	nt	nt	nt	nt
Cc1ccc(S(=O)(=O)N2C[C@H](O)COC[C@@H]3O[C@H](CC(=O)NCC4CCCCC4)CC[C@H]32)cc1	2	nt	nt	nt	nt	nt
CCOC(=O)c1ccccc1NC1CC(=O)N(c2ccccc2C)C1=O (stereo unspecified)	-2	9	0	102*	135*	139*
O=c1cc(-c2ccccc2)[nH]c2nc3ccccc3n12	3	16	0	51*	+	+
O=C(NC1Cc2ccccc2C1)[C@H]1[C@H](CO)[C@H]2Cn3c(ccc(C4=CCCCC4)c3=O)[C@@H]1N2CC1CC1	1	nt	nt	nt	nt	nt
CCCn1nc2cc(C(=O)NCCc3ccc(C)cc3)ccc2c1OCC	-1	4	i	55*	64*	67*
COc1ccc(C(=O)N/C(=C\c2ccc3c(c2)OCO3)C(=O)Nc2cccc(C(=O)O)c2)cc1	0	21	-1	3	nt	nt
N#Cc1nc(Cc2ccccc2)oc1NCc1ccccc1Cl	4	1	3	0	nt	nt
O=C(C[C@@H]1CC[C@@H]2[C@H](COC[C@H](O)CN2Cc2cc(F)ccc2F)O1)NCc1ccc(Cl)cc1	-2	nt	nt	nt	nt	nt
CCOC(=O)c1sc(N)c(C(=O)OC)c1C	nt	6	-1	1	nt	nt
C[C@@H]1CN([C@@H](C)CO)C(=O)c2cc(-c3cccnc3)cnc2O[C@@H]1CN(C)C(=O)C1CCCCC1	1	nt	nt	nt	nt	nt
COc1ccccc1-c1ccc2n(c1=O)C[C@@H]1[C@@H](CO)[C@H](C(=O)O)N(C(=O)c3cccnc3)[C@H]21	1	nt	nt	nt	nt	nt
CCOCCCNC(=S)NCCCNc1nc2c(C)c(C)ccc2cc1C#N	-1	2	-1	47*	111*	79*
COC(=O)c1ccccc1NC(=O)N1CCCC1	2	4	1	28*	102*	83*
SMILES	BioA inh	GDH-TPI counter-1	BH1578 lux ind	FBA Mtb inh	Mtb FBA inh conf	GDH-TPI counter-2
CCCCNc1c(-c2cccc(-c3ccc(OC)cc3)c2)nc2cc(C)ccn12	-3	10	i	29*	66*	58*
O=C(Nc1ccc2c(c1)C(=O)NC2=O)c1ccccc1	-2	-3	0	41*	198*	123*
COc1ccc2cc(CN(Cc3ccco3)Cc3nnnn3C3CCCCC3)c(=O)[nH]c2c1	2	27	i	4	nt	nt
Cc1ccc(/C=N/NC(=O)c2ccccn2)o1	0	28	0	0	nt	nt
O=C(NCc1ccc(Cl)cc1)c1cnn2ccccc12	-1	6	0	38*	2	-4
O=C1c2ccccc2NC(c2ccc(F)cc2)N1Cc1ccccc1 (stereo unspecified)	0	7	-1	57*	79*	55*
OCCNc1nc(-c2ccccc2)c2ccccc2n1	-3	17	i	52*	171*	148*
COc1ccc(-c2cc3ccccc3n2CC(O)CN2CCOCC2)cc1 (stereo unspecified)	2	1	i	19	nt	nt
COc1cc(/C=N/NC(N)=O)cc(Br)c1OCc1ccccc1C	-1	-1	i	0	nt	nt

Bioassay records from PubChem.
